# From PubChem BioAssay
# This excerpt belongs to a sample that is enriched for hits.
# IMPase Li inh: qHTS Assay for Identifying the Cell-Membrane Permeable IMPase Inhibitors: Potentiation with Lithium. 210,000 tested, 0.35% active. Potency, µM (doses to about 59.4 µM), for inactives: top-dose activity, negative = IMPase inhibition, hits mostly inhibitors. CHO-M1 cells, IP1 TR-FRET (IP-One), carbachol + lithium. AID 1457, 2008;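 also: IP1 builds up when IMPase is blocked and the TR-FRET signal falls; potency is read from the fitted curve at half-maximal effect; plate controls were basal vehicle for no effect and high inhibitor control for full effect; nearly all actives have a fitted effect of over 50% in size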
#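 CHO cells stably expressing M1 receptor (2000/well) were cultured 16–30 h, then exposed to compounds with a small lithium addition for 30 min at 37C. IP1 was measured by TR-FRET competition; AC50 from Hill fits.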
# ALOX15B inhib: qHTS Assay for Inhibitors of 15-hLO-2 (15-human lipoxygenase 2); purified 15hLO-2, xylenol orange hydroperoxide absorbance; Potency, µM (doses to about 57.1 µM), inactives show at the top dose activity change, negative = inhibition, actives largely listed as inhibitors; 110,000 tested, 0.56% active; also: potency is read from the fitted curve at half-maximal effect; nearly all actives have a fitted effect of over 60% in size
# Target sequence (O15296 whole entry, looked up): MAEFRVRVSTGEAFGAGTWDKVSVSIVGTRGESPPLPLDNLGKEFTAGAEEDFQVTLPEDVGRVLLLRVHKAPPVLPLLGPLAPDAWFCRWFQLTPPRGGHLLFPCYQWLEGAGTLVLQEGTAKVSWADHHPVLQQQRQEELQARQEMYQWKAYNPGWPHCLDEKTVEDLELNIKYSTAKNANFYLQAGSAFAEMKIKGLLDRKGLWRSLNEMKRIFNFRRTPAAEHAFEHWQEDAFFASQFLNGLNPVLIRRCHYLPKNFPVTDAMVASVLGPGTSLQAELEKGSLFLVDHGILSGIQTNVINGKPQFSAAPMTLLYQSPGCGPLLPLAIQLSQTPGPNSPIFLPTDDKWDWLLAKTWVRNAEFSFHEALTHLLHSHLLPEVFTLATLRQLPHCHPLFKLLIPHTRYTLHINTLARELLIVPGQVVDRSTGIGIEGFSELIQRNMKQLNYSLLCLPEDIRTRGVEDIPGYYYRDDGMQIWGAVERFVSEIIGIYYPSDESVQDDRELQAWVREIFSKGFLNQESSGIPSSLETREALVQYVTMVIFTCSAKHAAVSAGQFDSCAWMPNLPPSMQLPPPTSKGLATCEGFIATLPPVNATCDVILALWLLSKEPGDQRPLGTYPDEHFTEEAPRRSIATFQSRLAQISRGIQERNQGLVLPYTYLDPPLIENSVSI
#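 Read-out: hydroperoxide product oxidises ferrous iron, measured as xylenol orange complex via the 573-to-405 nm absorbance ratio after 30 min. Reaction: 50 nM enzyme, 15 min compound preincubation, 45 uM arachidonic acid, 90 min RT, Hepes pH 7.5 with Triton X-100.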
# 12-hLO inh: qHTS Assay for Inhibitors of 12-hLO (12-human lipoxygenase); Polyunsaturated fatty acid lipoxygenase ALOX12 (Homo sapiens), P18054; purified 12-hLO, xylenol orange hydroperoxide absorbance; Potency, µM (doses to about 57.1 µM), without a hit: at the top dose activity change, negative = inhibition, usual class: inhibitors; 150,000 tested, 0.12% active; AID 1452, 2008; also: potency is read from the fitted curve at half-maximal effect; nearly all actives have a fitted effect of over 55% in size
#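 Xylenol orange chromogenic assay: hydroperoxide from 12hLO oxidises Fe(II), giving red-shifted Fe(III)-XO absorbance. Conditions: 150 nM enzyme, 40 uM arachidonic acid, 25 mM Hepes pH 7.0, 0.01% Triton X-100, 30 min, room temperature.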
# PNC assembly inh: High Content Assay for Compounds that inhibit the Assembly of the Perinucleolar Compartment | PC3M PTB-GFP, PNC prevalence imaging, 16 h; hits give low values | AID 2417, 2010 | 140,000 tested, 3.1% active | activity change (PNC), negative = inhibition, % at 10 µM;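 active = readout at or below -70, meaning at least 70% loss of cells showing the perinucleolar compartment, a nuclear body marking cancer cells; inconclusive = readout between -30 and a set limit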;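 also: plate controls were DMSO wells for no effect and camptothecin positive control wells for full effect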
#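 PC3M cells stably expressing PTB-GFP, 750–1000 cells/well, treated 16 h at 37 °C with compound (23 nl of library stock), in duplicate. After paraformaldehyde fixation and Hoechst stain, imaged at 20x; PNC prevalence scored by image analysis.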
# IMPase cell inh: qHTS Assay for Identifying the Cell-Membrane Permeable IMPase Inhibitors; Inositol monophosphatase 1 (Rattus norvegicus), P97697; CHO-M1 cells, IP1 accumulation, HTRF TR-FRET ratio; inhibition (IP1 accumulation), % at 46.1 µM; 120,000 tested, under 10 active; AID 901, 2007; active = well fitted curve in the direction sought with a large enough effect in the signal ratio, not every such curve was filed as active; inconclusive = small, poorly fitted or top-dose-only effect, or a change in a side signal; inactive = no such curve, though single readings can be large or run the other way; the % refers to the signal ratio;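 also: cells stimulated with carbachol in lithium chloride buffer; plate controls were DMSO basal wells for no effect and reference inhibitor wells for full effect; higher means more IMPase inhibition seen as more IP1 and lower FRET ratio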
#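 Measured: the HTRF emission ratio (665/620 nm) plus the 620 nm donor channel, each fitted to the Hill equation to give AC50. Cells were CHO-M1 given compounds up to 46 uM and a 30 min carbachol stimulation at 37C.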
# An asterisk follows results filed as active; ? = inconclusive; nt = not tested or not shown; [ ] = dose if it differs, or a comment. Unless noted, calls follow the shape of the dose curve; as a rule, active = well fitted curve in the direction sought with a large enough effect; inconclusive = small, poorly fitted or top-dose-only effect, or another doubt; inactive = no such curve, though single readings can be large; an effect the other way counts as inactive or inconclusive. Unless noted, % is scaled to controls: 0 for no effect and ±100 for the full control effect.
SMILES,IMPase Li inh,ALOX15B inhib,12-hLO inh,PNC assembly inh,IMPase cell inh
Cc1[nH]ccc(=O)c1OCc1ccc(Cl)cc1,19%[38.3 µM],-4%[11.4 µM],5%,-124*,?
Cc1cccc(NC(=O)C2C3C=CC(C4CC34)C2C(=O)O)c1 (stereo not given),14%,nt,4%,-119*,29
Cc1ccc(-c2csc(/C(C#N)=C/c3ccccc3Cl)n2)cc1,nt,nt,nt,nt,-6
COCCn1nnnc1CN1CCC(C)CC1,6%,nt,4%,-100*,-2
CCN(CC)S(=O)(=O)c1ccc(N2CCN(CCO)CC2)nc1,-2%,nt,0%,25,nt
CCOC(=O)Cc1csc(NC(=O)NC2(C(F)(F)F)Oc3cc(Cl)c(Cl)cc3O2)n1,12%[38.3 µM],10µM*,?,-6,-2
N#Cc1c(-c2ccccc2)ccnc1Oc1ccccc1,7%[38.3 µM],-7%,2%,-96*,0
C=Cc1ccc(COc2ccc3oc(-c4ccccc4)c(C(=O)OCC)c3c2)cc1,nt,nt,nt,nt,-1
COc1ccc(OCC(O)CN2CCN(c3ncccn3)CC2)cc1 (stereo not given),-2%,nt,5%,-122*,nt
Cc1nc2cnc(N3CCN(C)CC3)nc2n(CCc2ccccc2)c1=O,2%,12%,nt,nt,nt
CC(=O)OCC(=O)[C@]12OC(C)(C)O[C@@H]1C[C@H]1[C@H]3CC=C4C[C@@H](O)CC[C@]4(C)[C@H]3CC[C@]12C,8%,-3%[11.4 µM],-1%[11.4 µM],nt,nt
Cc1ccc(S(=O)(=O)Oc2ccc(/C=N/NC(=O)c3nn(C)cc3Cl)cc2)cc1,7%,nt,0%,-100*,3
O=C(Nc1cccc(F)c1)N1CCCC2(CCN(C(=O)c3cnccn3)CC2)C1,8%,1%,2%,nt,nt
CCCCOc1ccc(C(=O)N2CCCC2C(=O)O)cc1 (stereo not given),2%,nt,0%,-100*,?
N#C/C(=C\c1ccc(Cl)cc1)c1nc(-c2cc3c(ccc4ccccc43)oc2=O)cs1,nt,nt,nt,nt,-4
COc1cccc(Cn2c(=O)c(-c3cccs3)nc3cnc(N4CCNCC4)nc32)c1,6%,40%,nt,nt,nt
CN1CCc2c(cc(O)c(O)c2Cl)[C@H](c2cccc(Cl)c2)C1,nt,?,-11%,nt,13
Cc1ccc(S(=O)(=O)N2CCC(=O)N(C(COCc3ccccc3)C(C)C)CC2)cc1 (stereo not given),11%,nt,0%,22,nt
C=CCn1c(SCC(=O)N2CCN(c3ccccc3)CC2)nnc1-c1ccco1,4%[38.3 µM],1%,3%,?,4
Cc1cc2cc(CNC(=O)Nc3cccc(Cl)c3)ccc2n1C,4%[38.3 µM],-6%,-8%,-26,-23
O=C1[C@@H]2[C@@H](C(=O)N1c1ccc(OCc3ccccc3)cc1)[C@@H]1c3ccccc3[C@@H]2[n+]2ccccc21,19%,19%[11.4 µM],14%[11.4 µM],nt,nt
CC(C)OC(=O)c1sc2nc(-c3ccccc3)ccc2c1N,-27%[38.3 µM],-7%,-11%,-100*,?
N#Cc1cc(C#N)c(N2CCN(c3ccccn3)CC2)nc1N,28µM*,-5%,0%,57,1
c1ccc(Cn2nnc(-c3ccccc3)n2)cc1,1%,nt,-2%,-100*,-4
COC(=O)[C@@H](N)CSC/C=C(\C)CC/C=C(\C)CCC=C(C)C,13%,nt,-1%,nt,nt
SMILES,IMPase Li inh,ALOX15B inhib,12-hLO inh,PNC assembly inh,IMPase cell inh
COC(=O)c1cccc(NS(=O)(=O)c2ccc(OC)c(OC)c2)c1C,37%[38.3 µM],-1%,1%,-84*,4
Cc1nc2ccccc2c(=O)n1NC(=O)c1c(O)c2c(n(CC(C)C)c1=O)CCCC2,11%,nt,-2%,-94*,?
CC(=O)NCCNc1ccnc(-c2ccccc2C)n1,2%,-7%,nt,nt,nt
COc1cccc(NC(=O)C2CC(=O)N(c3ccc(Br)cc3)C2)c1 (stereo not given),nt,nt,nt,nt,2
OC(CN1CCNCC1)Cn1c2ccc(Br)cc2c2cc(Br)ccc21 (stereo not given),8%,50%,2%,nt,nt
C#C[C@H](N)CCC(=O)O,nt,5%,-8%,nt,2
C=CCOC(=O)N[C@H](/C(C(=O)OC)=C(\C)NCc1ccccc1)c1cccc(F)c1,27%,nt,nt,nt,nt
Cc1c(CNC(=O)c2cnn3c2NC(c2ccc(Br)cc2)CC3C(F)(F)F)cnn1C (stereo not given),35%[38.3 µM],-11%,-17%,-123*,-1
COc1ccc(-n2c(Cc3cccn3C)nnc2SCC(=O)Nc2ccc(F)cc2F)cc1,7%,nt,-3%,6,1
C[C@]12C[C@@](C)(C=C1/C=C/c1ccc(F)cc1)C(=O)C[C@H]2c1ccc(F)cc1,-2%,nt,5%,nt,nt
Cc1onc(-c2c(F)cccc2Cl)c1C(=O)NCCc1ccc(S(N)(=O)=O)cc1,-8%[38.3 µM],2%,2%,-95*,-3
Cc1nn(Cc2c(Cl)cccc2Cl)c(C)c1NC(=O)c1cc(C(C)C)on1,13%[38.3 µM],-17%,9%,-102*,4
CCN(CC)CCCNC(=S)N1CCn2c(nc3ccccc32)C1,20%,nt,-3%,-116*,nt
C/C=C/c1ccc(OCCN2C(=O)NC(C)(C)C2=O)c(OC)c1,-12%[38.3 µM],0%,-7%,17,22
CC(C)Oc1ccccc1C1CC(=O)Nc2cc3c(cc21)OCO3 (stereo not given),7%[38.3 µM],-9%,-21%,-81*,2
CCOc1ccc2nc(Cl)c(C3CC(c4ccc(C)cc4)=NN3C(=O)CCC(=O)O)cc2c1 (stereo not given),nt,nt,nt,nt,-18
O=C(c1ccccc1)c1cc([N+](=O)[O-])ccc1N1CCOCC1,7%,nt,-3%,-112*,-7
O=c1c(-c2ccc(F)c(F)c2)nc2cncnc2n1Cc1ccccc1,-5%,0%,-4%,nt,nt
CCOCCCN(Cc1ccco1)C(=O)c1cc2c(=O)[nH]c3ccc(C)cc3c2s1,7%[38.3 µM],1%,-5%,-85*,10
CCn1cc(/C=N\NC(=O)Cc2ccc(Cl)cc2)cn1,-10%,nt,-4%,-99*,nt
CC(=O)Oc1ccc2c(=O)c(N3C(=O)c4ccccc4C3=O)c(C)oc2c1,-8%,nt,-3%,-91*,nt
CC1CCCCN1S(=O)(=O)c1ccc(S(=O)(=O)N(Cc2ccccc2)Cc2ccco2)cc1 (stereo not given),15%,nt,5%,-100*,-8
COC(=O)N[C@@H](/C=C/c1ccccc1)/C(C(=O)OC)=C(\C)NCc1ccccc1,12%,nt,nt,nt,nt
CCOC(=O)c1cc(CC)sc1NC(=O)c1cc([N+](=O)[O-])ccc1N1CCOCC1,-6%[38.3 µM],7%,0%,-84*,6
CCC(C)NC(=O)c1ccccc1NS(=O)(=O)c1ccc(OC)c(OC)c1 (stereo not given),5%[38.3 µM],0%,0%,9,-4
CN1CCCc2cc3c(C(F)(F)F)cc(=O)oc3nc21,10µM*,-21%,-13%,-19,?
COc1ccccc1-c1ccc2ncnc(N3CCOCC3)c2c1,23%,31%,nt,nt,nt
O=c1c2ccccc2sn1-c1ccc(S(=O)(=O)N2CCCC2)cc1,1%[38.3 µM],0.4µM*,?,-2,3
